{"source": "the supplement of paper PMC12282887", "experiment_in_all_cases": "promoter activity interaction Z-score (Lux/OD deviation from empty-vector control); higher = stronger promoter induction by the compound", "key": {"[1]": {"tested_on": "E. coli BW25113 acrABp lux reporter", "outline": "(§1)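 Reporter strains of E. coli BW25113 grew at 37°C in 40 µl LB Lennox in 384-well plates. Readings of OD600 and luminescence were taken every 30 min over 12 h, integrated over 0–8 h (wild type) or 1–9 h (deletion strains), and wells below 10% of the median growth value were excluded. Scores are Z-transformed residuals of growth-normalised luminescence from a fit against a control.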"}, "[2]": {"tested_on": "E. coli BW25113 micFp lux reporter", "outline": "as §1"}, "[3]": {"tested_on": "E. coli BW25113 ompFp lux reporter", "outline": "as §1"}, "[4]": {"tested_on": "E. coli BW25113 robp lux reporter", "outline": "as §1"}, "[5]": {"tested_on": "E. coli BW25113 soxSp lux reporter", "outline": "as §1"}, "[6]": {"tested_on": "E. coli BW25113 tolCp lux reporter", "outline": "as §1"}, "[7]": {"details": "18.1 µg/ml, genetic background: wild type"}, "[8]": {"details": "18.1 µg/ml, genetic background: ΔmarA"}, "[9]": {"details": "18.1 µg/ml, genetic background: Δrob"}, "[10]": {"details": "18.1 µg/ml, genetic background: ΔsoxS"}, "[11]": {"details": "36.3 µg/ml, genetic background: wild type"}, "[12]": {"details": "36.3 µg/ml, genetic background: ΔmarA"}, "[13]": {"details": "36.3 µg/ml, genetic background: Δrob"}, "[14]": {"details": "36.3 µg/ml, genetic background: ΔsoxS"}, "[15]": {"details": "72.6 µg/ml, genetic background: wild type"}, "[16]": {"details": "72.6 µg/ml, genetic background: ΔmarA"}, "[17]": {"details": "72.6 µg/ml, genetic background: Δrob"}, "[18]": {"details": "72.6 µg/ml, genetic background: ΔsoxS"}, "[19]": {"details": "145.1 µg/ml, genetic background: wild type"}, "[20]": {"details": "145.1 µg/ml, genetic background: ΔmarA"}, "[21]": {"details": "145.1 µg/ml, genetic background: Δrob"}, "[22]": {"details": "145.1 µg/ml, genetic background: ΔsoxS"}}, "note": "± gives the standard deviation of the averaged measurements."}
{"smiles": "Oc1cc(O)c2c(c1)O[C@@H](c1ccc(O)c(O)c1)[C@H](O)C2", "note": "[Catechin]", "values": [{"measurement": "promoter activity interaction Z-score", "setting": "[1]; [7]", "result": "0.118 ± 0.17"}, {"measurement": "promoter activity interaction Z-score", "setting": "[1]; [8]", "result": "-0.352 ± 0.15"}, {"measurement": "promoter activity interaction Z-score", "setting": "[1]; [9]", "result": "0.3299 ± 0.003"}, {"measurement": "promoter activity interaction Z-score", "setting": "[1]; [10]", "result": "-0.306 ± 0.42"}, {"measurement": "promoter activity interaction Z-score", "setting": "[1]; [11]", "result": "0.149 ± 0.084"}, {"measurement": "promoter activity interaction Z-score", "setting": "[1]; [12]", "result": "-1.14 ± 0.28"}, {"measurement": "promoter activity interaction Z-score", "setting": "[1]; [13]", "result": "0.394 ± 0.14"}, {"measurement": "promoter activity interaction Z-score", "setting": "[1]; [14]", "result": "-0.191 ± 0.27"}, {"measurement": "promoter activity interaction Z-score", "setting": "[1]; [15]", "result": "-0.243 ± 0.23"}, {"measurement": "promoter activity interaction Z-score", "setting": "[1]; [16]", "result": "-0.35 ± 0.0073"}, {"measurement": "promoter activity interaction Z-score", "setting": "[1]; [17]", "result": "0.0378 ± 0.18"}, {"measurement": "promoter activity interaction Z-score", "setting": "[1]; [18]", "result": "-0.0752 ± 0.23"}, {"measurement": "promoter activity interaction Z-score", "setting": "[1]; [19]", "result": "-0.205 ± 0.27"}, {"measurement": "promoter activity interaction Z-score", "setting": "[1]; [20]", "result": "-0.135 ± 0.26"}, {"measurement": "promoter activity interaction Z-score", "setting": "[1]; [21]", "result": "0.0277 ± 0.083"}, {"measurement": "promoter activity interaction Z-score", "setting": "[1]; [22]", "result": "-0.364 ± 0.16"}, {"measurement": "promoter activity interaction Z-score", "setting": "[2]; [7]", "result": "-0.45 ± 0.11"}, {"measurement": "promoter activity interaction Z-score", "setting": "[2]; [8]", "result": "-0.0948 ± 0.022"}, {"measurement": "promoter activity interaction Z-score", "setting": "[2]; [9]", "result": "-0.0243 ± 0.03"}, {"measurement": "promoter activity interaction Z-score", "setting": "[2]; [10]", "result": "-0.43 ± 0.036"}, {"measurement": "promoter activity interaction Z-score", "setting": "[2]; [11]", "result": "-0.372 ± 0.21"}, {"measurement": "promoter activity interaction Z-score", "setting": "[2]; [12]", "result": "-0.115 ± 0.1"}, {"measurement": "promoter activity interaction Z-score", "setting": "[2]; [13]", "result": "-0.0591 ± 0.057"}, {"measurement": "promoter activity interaction Z-score", "setting": "[2]; [14]", "result": "-0.4729 ± 0.00069"}, {"measurement": "promoter activity interaction Z-score", "setting": "[2]; [15]", "result": "-0.209 ± 0.095"}, {"measurement": "promoter activity interaction Z-score", "setting": "[2]; [16]", "result": "-0.0545 ± 0.022"}, {"measurement": "promoter activity interaction Z-score", "setting": "[2]; [17]", "result": "-0.0723 ± 0.19"}, {"measurement": "promoter activity interaction Z-score", "setting": "[2]; [18]", "result": "-0.295 ± 0.12"}, {"measurement": "promoter activity interaction Z-score", "setting": "[2]; [19]", "result": "-0.569 ± 0.15"}, {"measurement": "promoter activity interaction Z-score", "setting": "[2]; [20]", "result": "-0.0791 ± 0.1"}, {"measurement": "promoter activity interaction Z-score", "setting": "[2]; [21]", "result": "-0.0881 ± 0.0077"}, {"measurement": "promoter activity interaction Z-score", "setting": "[2]; [22]", "result": "-0.263 ± 0.028"}, {"measurement": "promoter activity interaction Z-score", "setting": "[3]; [7]", "result": "0.365 ± 0.41"}, {"measurement": "promoter activity interaction Z-score", "setting": "[3]; [8]", "result": "-0.591 ± 0.23"}, {"measurement": "promoter activity interaction Z-score", "setting": "[3]; [9]", "result": "-0.0407 ± 0.17"}, {"measurement": "promoter activity interaction Z-score", "setting": "[3]; [10]", "result": "-0.757 ± 0.35"}, {"measurement": "promoter activity interaction Z-score", "setting": "[3]; [11]", "result": "0.374 ± 0.65"}, {"measurement": "promoter activity interaction Z-score", "setting": "[3]; [12]", "result": "-0.588 ± 0.15"}, {"measurement": "promoter activity interaction Z-score", "setting": "[3]; [13]", "result": "0.0282 ± 0.096"}, {"measurement": "promoter activity interaction Z-score", "setting": "[3]; [14]", "result": "-0.571 ± 0.38"}, {"measurement": "promoter activity interaction Z-score", "setting": "[3]; [15]", "result": "0.326 ± 0.55"}, {"measurement": "promoter activity interaction Z-score", "setting": "[3]; [16]", "result": "-0.202 ± 0.48"}, {"measurement": "promoter activity interaction Z-score", "setting": "[3]; [17]", "result": "-0.391 ± 0.39"}, {"measurement": "promoter activity interaction Z-score", "setting": "[3]; [18]", "result": "-0.391 ± 0.094"}, {"measurement": "promoter activity interaction Z-score", "setting": "[3]; [19]", "result": "-0.0294 ± 0.93"}, {"measurement": "promoter activity interaction Z-score", "setting": "[3]; [20]", "result": "-0.395 ± 0.18"}, {"measurement": "promoter activity interaction Z-score", "setting": "[3]; [21]", "result": "0.079 ± 0.47"}, {"measurement": "promoter activity interaction Z-score", "setting": "[3]; [22]", "result": "-0.14 ± 0.27"}, {"measurement": "promoter activity interaction Z-score", "setting": "[4]; [7]", "result": "1.06 ± 0.79"}, {"measurement": "promoter activity interaction Z-score", "setting": "[4]; [8]", "result": "-0.456 ± 0.041"}, {"measurement": "promoter activity interaction Z-score", "setting": "[4]; [9]", "result": "0.533 ± 0.081"}, {"measurement": "promoter activity interaction Z-score", "setting": "[4]; [10]", "result": "0.443 ± 0.12"}, {"measurement": "promoter activity interaction Z-score", "setting": "[4]; [11]", "result": "0.0214 ± 0.94"}, {"measurement": "promoter activity interaction Z-score", "setting": "[4]; [12]", "result": "-0.758 ± 0.23"}, {"measurement": "promoter activity interaction Z-score", "setting": "[4]; [13]", "result": "0.0934 ± 0.32"}, {"measurement": "promoter activity interaction Z-score", "setting": "[4]; [14]", "result": "0.783 ± 1.1"}, {"measurement": "promoter activity interaction Z-score", "setting": "[4]; [15]", "result": "0.124 ± 0.48"}, {"measurement": "promoter activity interaction Z-score", "setting": "[4]; [16]", "result": "-0.279 ± 0.31"}, {"measurement": "promoter activity interaction Z-score", "setting": "[4]; [17]", "result": "-0.125 ± 0.14"}, {"measurement": "promoter activity interaction Z-score", "setting": "[4]; [18]", "result": "-0.0104 ± 0.026"}, {"measurement": "promoter activity interaction Z-score", "setting": "[4]; [19]", "result": "0.00344 ± 0.46"}, {"measurement": "promoter activity interaction Z-score", "setting": "[4]; [20]", "result": "0.234 ± 0.22"}, {"measurement": "promoter activity interaction Z-score", "setting": "[4]; [21]", "result": "-0.253 ± 0.025"}, {"measurement": "promoter activity interaction Z-score", "setting": "[4]; [22]", "result": "0.154 ± 0.41"}, {"measurement": "promoter activity interaction Z-score", "setting": "[5]; [7]", "result": "-0.0785 ± 0.09"}, {"measurement": "promoter activity interaction Z-score", "setting": "[5]; [8]", "result": "0.187 ± 0.029"}, {"measurement": "promoter activity interaction Z-score", "setting": "[5]; [9]", "result": "0.051 ± 0.17"}, {"measurement": "promoter activity interaction Z-score", "setting": "[5]; [10]", "result": "-0.175 ± 0.061"}, {"measurement": "promoter activity interaction Z-score", "setting": "[5]; [11]", "result": "-0.0143 ± 0.021"}, {"measurement": "promoter activity interaction Z-score", "setting": "[5]; [12]", "result": "0.127 ± 0.097"}, {"measurement": "promoter activity interaction Z-score", "setting": "[5]; [13]", "result": "0.055 ± 0.095"}, {"measurement": "promoter activity interaction Z-score", "setting": "[5]; [14]", "result": "-0.0693 ± 0.098"}, {"measurement": "promoter activity interaction Z-score", "setting": "[5]; [15]", "result": "-0.0515 ± 0.13"}, {"measurement": "promoter activity interaction Z-score", "setting": "[5]; [16]", "result": "0.0702 ± 0.24"}, {"measurement": "promoter activity interaction Z-score", "setting": "[5]; [17]", "result": "0.012 ± 0.11"}, {"measurement": "promoter activity interaction Z-score", "setting": "[5]; [18]", "result": "-0.155 ± 0.42"}, {"measurement": "promoter activity interaction Z-score", "setting": "[5]; [19]", "result": "-0.342 ± 0.028"}, {"measurement": "promoter activity interaction Z-score", "setting": "[5]; [20]", "result": "-0.0381 ± 0.14"}, {"measurement": "promoter activity interaction Z-score", "setting": "[5]; [21]", "result": "-0.122 ± 0.12"}, {"measurement": "promoter activity interaction Z-score", "setting": "[5]; [22]", "result": "-0.346 ± 0.37"}, {"measurement": "promoter activity interaction Z-score", "setting": "[6]; [7]", "result": "0.35 ± 1.1"}, {"measurement": "promoter activity interaction Z-score", "setting": "[6]; [8]", "result": "0.209 ± 0.5"}, {"measurement": "promoter activity interaction Z-score", "setting": "[6]; [9]", "result": "0.0748 ± 1.2"}, {"measurement": "promoter activity interaction Z-score", "setting": "[6]; [10]", "result": "-0.253 ± 0.35"}, {"measurement": "promoter activity interaction Z-score", "setting": "[6]; [11]", "result": "-0.149 ± 0.74"}, {"measurement": "promoter activity interaction Z-score", "setting": "[6]; [12]", "result": "-0.0811 ± 0.12"}, {"measurement": "promoter activity interaction Z-score", "setting": "[6]; [13]", "result": "0.0597 ± 0.79"}, {"measurement": "promoter activity interaction Z-score", "setting": "[6]; [14]", "result": "-0.531 ± 0.23"}, {"measurement": "promoter activity interaction Z-score", "setting": "[6]; [15]", "result": "-0.323 ± 0.58"}, {"measurement": "promoter activity interaction Z-score", "setting": "[6]; [16]", "result": "0.371 ± 0.19"}, {"measurement": "promoter activity interaction Z-score", "setting": "[6]; [17]", "result": "-0.107 ± 0.25"}, {"measurement": "promoter activity interaction Z-score", "setting": "[6]; [18]", "result": "-0.249 ± 0.24"}, {"measurement": "promoter activity interaction Z-score", "setting": "[6]; [19]", "result": "-0.897 ± 0.36"}, {"measurement": "promoter activity interaction Z-score", "setting": "[6]; [20]", "result": "0.397 ± 0.58"}, {"measurement": "promoter activity interaction Z-score", "setting": "[6]; [21]", "result": "0.104 ± 0.68"}, {"measurement": "promoter activity interaction Z-score", "setting": "[6]; [22]", "result": "0.637 ± 0.9"}]}
